# About 83,000 compounds went through this panel and 20% of them were active in at least one assay; those are over-represented in the sample as a whole.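 Treatment: one concentration, 48 hours, 96-well format. Scoring: percent growth, with anything below 10 considered active.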 Unmarked numbers belong to inactive results. Activity calls are given as the source filed them.
# Tested on: SK-MEL-5 melanoma
# Test: NCI-60 one-dose screen, 48 h (100 = growth as untreated, 0 = no growth, -100 = all killed)
# Conditions: 10 µM unless noted
row,SMILES,growth
1,O=C(Nc1ccc(CN2CCOCC2)c(C(F)(F)F)c1)c1nc2ccc3[nH]ncc3c2c2c1CCCC2,102%
2,CC(C)[C@H]1CCC2=C3CC[C@]45OC(=O)[C@@]6(CCC(C)(C)C[C@H]64)CC[C@@]5(C)[C@]3(C)CC[C@@]21C,42.6% [100 µM]
3,Cc1ccc2c(c1)/C(=N\N=C/c1cn(C(C)C)c3ccccc13)C(=O)N2,66%
4,COc1ccc(C(=O)c2nccc3cc(OC)c(OC)cc23)cc1OC,99.6%
5,Nc1cc(C(=O)O)[nH]c(=S)n1,98.8%
6,CC1(C)CC[C@]2(C(=O)O)CC[C@]3(C)C(=CC[C@@H]4[C@@]5(C)C/C(=C/c6cccnc6)[C@H](O)C(C)(C)[C@@H]5CC[C@]43C)[C@@H]2C1,-77.1% [100 µM] (active)
7,ClC1=C(Cl)C(Cl)=C(Cl)C1=Cc1ccccc1,-95.8% (active)
8,CCCCC(CCCCCC(CCCC)C1NC(C)Cc2cc(OC)c(OC)cc21)C1NC(C)Cc2cc(OC)c(OC)cc21 (stereo not drawn),-96.1% (active)
9,COc1ccccc1S(=O)Nc1ccccc1 (stereo not drawn),96.8%
10,Cc1cnc(N)nc1OCC(C)(C)CNC(=O)c1cccc(-c2ccc(S(=O)(=O)Nc3ccc4c(c3)N(C(=O)C3CC3)CCC4)cc2)c1,-36.1% (active)
11,C=C(C)[C@@H]1CC[C@]2(COC(=O)c3ccccc3C(=O)O)CC[C@]3(C)[C@H](CC[C@@H]4[C@@]5(C)CC[C@H](OC(=O)c6ccccc6C(=O)O)C(C)(C)[C@@H]5CC[C@]43C)[C@@H]12,11.9% [100 µM]
12,Cc1cc(N2CCCCCC2)nc(N2CCN(CC(=O)Nc3ccc4c(ccn4Cc4ccccc4)c3)CC2)n1,46.9%
13,CC1(C)C(=O)/C(=C\c2cccnc2)C[C@]2(C)[C@H]3CC[C@@H]4[C@H]5[C@H](C(=O)/C=C/c6cccnc6)CC[C@]5(C(=O)O)CC[C@@]4(C)[C@]3(C)CC[C@@H]12,-73.5% [100 µM] (active)
14,CCN(CC)CCSC(=O)C(O)(c1ccccc1)C1CCCC1 (stereo not drawn),117%
15,O=C(NNc1ccc(-c2ccccc2)nn1)c1ccccc1,102%
16,Cc1cc2c(C(C)C)c(O)c(O)c(C=NCc3ccoc3)c2c(O)c1-c1c(C)cc2c(C(C)C)c(O)c(O)c(C=NCc3ccco3)c2c1O,91.7%
17,c1ccc(-c2nnc(-c3c[nH]c4ncccc34)s2)cc1,91.6%
18,Cc1ccc(-c2cc(-c3ccc(C)cc3)nc(NCCNc3ccnc4cc(Cl)ccc34)n2)cc1,-93.1% (active)
19,Cn1cc(-c2noc(C(=O)c3cn(C)c4ncccc34)n2)c2ccccc21,87.9%

row,SMILES,growth
1,Cc1cc(NN=C(c2ccc(O)cc2)c2ccc(O)cc2)c([N+](=O)[O-])cc1[N+](=O)[O-],46%
2,O=C(C[n+]1ccn(CC(OCc2ccc(Cl)cc2Cl)c2ccc(Cl)cc2Cl)c1)c1ccc(F)cc1 (stereo not drawn),-99.3% (active)
3,COc1cc(-c2nc(SCCC(C)C)nc(Nc3ccc(S(N)(=O)=O)cc3)c2C#N)cc(OC)c1OC,37.4%
4,CC(C)=CCC[C@](C)(O)[C@H]1CC[C@]2(C)[C@@H]1CC[C@@H]1[C@@]3(C)CC[C@H](OC(=O)CCC(=O)O)C(C)(C)[C@@H]3CC[C@]12C,-41.3% [100 µM] (active)
5,C=C(C)[C@@H]1CC[C@]2(C)[C@H](CC[C@@H]3[C@@H]([C@@](C)(O)CCC=C(C)C)CC[C@]32C)[C@@]1(C)CCC(=O)O,-88.2% [100 µM] (active)
6,O=C(CCN1CCCCC1)c1ccc2ccccc2c1,97%
7,O=C(N/N=C/c1c(Cl)cccc1Cl)c1cccc(Nc2ccnc(C(F)(F)F)c2)c1,54.6%
8,CCc1ccc(C2=C/C(=C/c3ccccc3)C(=O)N2CCc2ccc(S(N)(=O)=O)cc2)cc1,98.1%
9,COc1cc2c(cc1OCCCCCOc1ccc(-n3c(C)nc4ccccc4c3=O)cc1)N=C[C@@H]1CCCN1C2=O,-79.6% (active)
10,CCN(CCO)CCC(=O)c1ccc([N+](=O)[O-])cc1,100%
11,COc1c(B(O)O)cccc1-c1nc2ccc3[nH]ncc3c2c2c1CCC2,52.4%
12,Cc1ccc(-c2cc(O)c(-c3ccc(C)cc3C)cc2O)c(C)c1,12.4%
13,C=C(C)[C@@H]1CC[C@]2(c3ncc(C)o3)CC[C@]3(C)[C@H](CC[C@@H]4[C@@](C)(CCC#N)[C@H](C(=C)C)CC[C@]43C)[C@@H]12,-92.1% [100 µM] (active)
14,Nc1nc(Nc2ccccc2)c2ncn(Cc3ccc4c(c3)OCO4)c2n1,21.4%
15,CC(=O)OC[C@]12CC[C@@H](C(=O)CBr)[C@@H]1[C@H]1CC[C@@H]3[C@@]4(C)CCCNC(C)(C)[C@@H]4CC[C@@]3(C)[C@]1(C)CC2,-91.7% [100 µM] (active)
16,C[C@@H]1C[C@H]2C(=O)O[C@@H](C)[C@H](NC(=O)[C@H](Cc3cc(F)cc(F)c3)NC(=O)Nc3ccc(Cl)cc3F)C(=O)N3C[C@H](O)C[C@H]3C(=O)N3CCN(C)C[C@H]3C(=O)N[C@@H](C)C(=O)N2C1,64.6%
17,COC(=O)C(=Cc1ccccc1[N+](=O)[O-])C(=O)OC,49.1%
18,CC1Cc2c(Cl)ncnc2N(C)c2ccc(Cl)cc21 (stereo not drawn),-86.9% (active)
19,CC1(C(=O)O)CCC(N)(C(=O)O)C1(C)C (stereo not drawn),107%

# Reference: PubChem BioAssay (NCI)
